# Reference: PubChem BioAssay AID1851 (National Center for Advancing Translational Sciences (NCATS), 2009)
# Hit rate of the full screen: of about 16,000 compounds, about 5,700 (36%) were called active. Inconclusive results (about 24%) are left out. The list shows a part of the results. A number with no mark means an inactive call. The call rests on the fitted dose curve; in most records, active means well fitted curve in the direction sought with a large enough effect; inconclusive means small, poorly fitted or top-dose-only effect, or effect the other way; inactive means no such curve, though single readings can be large or run the other way.
# Target: Cytochrome P450 1A2 (Homo sapiens) (UniProt P05177)
# Sequence (P05177 whole entry, looked up): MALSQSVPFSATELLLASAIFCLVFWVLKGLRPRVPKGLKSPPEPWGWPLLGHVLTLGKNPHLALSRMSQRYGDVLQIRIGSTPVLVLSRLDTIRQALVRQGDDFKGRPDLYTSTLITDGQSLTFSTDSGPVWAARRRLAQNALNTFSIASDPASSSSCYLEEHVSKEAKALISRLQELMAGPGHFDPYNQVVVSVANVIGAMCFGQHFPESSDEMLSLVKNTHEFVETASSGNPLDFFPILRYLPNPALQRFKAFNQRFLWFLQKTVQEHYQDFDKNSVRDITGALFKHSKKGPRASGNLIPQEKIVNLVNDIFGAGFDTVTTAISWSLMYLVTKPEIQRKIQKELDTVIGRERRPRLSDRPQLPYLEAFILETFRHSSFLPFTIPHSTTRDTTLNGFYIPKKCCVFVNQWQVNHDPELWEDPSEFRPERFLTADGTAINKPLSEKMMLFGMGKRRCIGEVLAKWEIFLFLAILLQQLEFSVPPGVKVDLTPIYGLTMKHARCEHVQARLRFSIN
# Test: Cytochrome panel assay with activity outcomes
# Conditions: recombinant CYP, pro-luciferin dealkylation, luminescence, p450-cyp1a2; series mostly up to 57.1 µM
# On the % scale 0 is the no-effect control and ±100 the full control effect.
SMILES,AC50,"activity, negative = inhibition"
CN(C)c1ccc(NC(=O)c2cccc(N3C(=O)C4C5C=CC(C5)C4C3=O)c2)cc1 (centres undefined),2 µM (active),
Cc1noc(C)c1-c1nccc(N(C)C)n1,0.631 µM (active),
Cc1ncc([N+](=O)[O-])n1CC(=O)NCc1ccccc1,inactive,
C/C(=N\N=C1\NC(=O)CC(C(=O)O)S1)c1cccs1 (centres undefined),inactive,
Cc1ccc(C(=O)O[C@@H](C(=O)O)[C@@H](OC(=O)c2ccc(C)cc2)C(=O)O)cc1 (tested in a mixture with another compound),inactive,
NCCNC(=O)c1ncsc1-c1cccc(F)c1,10 µM (active),
C/C(CCN1CCCCc2nc(C)c(C)cc21)=N\O[C@@H](C)CN1CCCCc2nc(C)c(C)cc21,,-20.9% [at 11.4 µM]
CC(SCc1cn2cc(Cl)ccc2n1)C(=O)O (centres undefined),inactive,
CN(C)Cc1ccccc1-c1nccc(Nc2ccc(F)cc2)n1,3.16 µM (active),
O=C(Cc1ccccc1)Nc1nc(=O)c2ccccc2s1,2.24 µM (active),
c1ccc(CSc2nnc(-c3sccc3-n3cccc3)o2)cc1,2.82 µM (active),
O=C(Nc1nnc(C2CC2)s1)c1ccncc1,12.6 µM (active),
Cc1ccccc1NC(=O)/C(=C/c1ccccc1)c1ccccc1,5.01 µM (active),
c1cn(-c2ncnc3ccc(-c4ccoc4)cc23)cn1,1.26 µM (active),
Oc1ccc([C@@H]2CNCc3sccc32)cc1O,inactive,
CCN[C@@H]1C[C@H](C)S(=O)(=O)c2sc(S(N)(=O)=O)cc21,inactive,
COc1cc2c(cc1OC)[C@H](c1ccccc1)CN(C)CC2,inactive,
Cc1cc(NS(=O)(=O)c2ccc(NC(=O)CN3C(=O)c4ccccc4C3=O)cc2)nc(C)n1,inactive,
O=C(NCC1CCCO1)c1onc(CSc2ccccc2F)c1C(=O)O (centres undefined),inactive,
COCCn1c(=O)c(-c2ccccc2)nc2cncnc21,0.794 µM (active),
CN1CCN(c2ncnc3ccc(-c4ccccc4C#N)cc23)CC1,3.16 µM (active),
CN1C[C@H](c2ccccc2)C(O)([C@]2(c3ccccc3)CN(C)C[C@@H](c3ccccc3)C2=O)[C@H](c2ccccc2)C1 (some centres undefined),,-5.45% [at 11.4 µM]

SMILES,AC50,"activity, negative = inhibition"
CC1CN(C(=O)c2cc3c(s2)CCC3)CC(C)O1 (centres undefined),12.6 µM (active),
CC1(C)CC(=O)c2c(Cc3ccccc3)n[nH]c2C1,inactive,
Cc1c(Cl)cccc1NC(=O)CC1NCCNC1=O (centres undefined),inactive,
O=c1c2ccccc2nc2n1CCC2,6.31 µM (active),
COc1ccccc1CN1CCC2(CC1)CCN(C(=O)c1cccn1C)CC2,inactive,
C=CCSc1nc(NC)c2sccc2n1,1 µM (active),
COc1ccccc1-c1ccc2ncnc(NCc3cccnc3)c2c1,0.794 µM (active),
COc1ccc(-c2nc3cnc(OC)nc3n(C)c2=O)cc1,2.51 µM (active),
O=C(O)c1nn(-c2ccccc2)nc1-c1nn(-c2ccccc2)nc1C(=O)O,inactive,
CCCCCCC1CC(C)(/C(C)=N/NC(N)=O)OC1=O (centres undefined),inactive,
O=C(O)CC1(C(=O)O)CCCCC1,,5.1% [at 2.29 µM]
C[C@@H]1CCC[C@H](C)N1NC(=O)c1ccc(Cl)c(S(N)(=O)=O)c1,,-0.756% [at 25.6 µM]
Cc1ccc(CNC(=O)Cn2c(=O)oc3ccccc32)o1,12.6 µM (active),
COC(=O)[C@@]1(Cc2ccc(F)cc2)[C@H]2c3cc(C(=O)N(C)C)n(Cc4ccc(C)o4)c3C[C@H]2CN1C(=O)c1ccccc1,inactive,
CC(=O)Nc1ccc2c(c1)OCCOCCOc1cc(NC(C)=O)ccc1OCCOCCOCCO2,inactive,
Cc1ccccc1-c1ccc2ncnc(N3CCNCC3)c2c1,3.16 µM (active),
CCOc1ccc(NC2=NCC(=O)N2Cc2cccs2)cc1,22.4 µM (active),
CC(=O)OC[C@@H]1O[C@H](CCO/N=C(\C)CCC(=O)OC[C@@H]2O[C@H](C#Cc3ccccc3)C=C[C@@H]2Oc2ccc(C)cc2)C=C[C@@H]1OC(C)=O,,-1.59% [at 11.4 µM]
CCNC(=O)NC1(C(=O)Nc2ccc3c(c2)OCCO3)CCCCC1,inactive,
N=C1SCC(=O)N1c1nc(-c2ccccc2)cs1,1.41 µM (active),
COc1ccc(O[C@H]2C=C[C@@H](c3ccccc3)O[C@@H]2CO/N=C(\C)CCN2CCCCc3nc(C)c(C)cc32)cc1,,0.173% [at 11.4 µM]
Cc1ccc(S(=O)(=O)N2CCN(S(C)(=O)=O)C2)cc1,inactive,

SMILES,AC50,"activity, negative = inhibition"
CC(C)OCCCn1c(=S)[nH]c2ncccc2c1=O,2.51 µM (active),
CN(C)[C@H]1C(=O)C(C(=O)NCN2CCCC2)=C(O)[C@]2(O)C(=O)C3=C(O)c4c(O)cccc4[C@@](C)(O)[C@H]3C[C@@H]12,inactive,
C#CCCCC(=S)Nc1ccccc1,12.6 µM (active),
COc1cccc(CNc2ccc(F)c(Cl)c2)c1O,inactive,
CCCCN1C(=O)C(NC(=O)c2cccnc2)(C(F)(F)F)C2=C1CC(C)(C)CC2=O (centres undefined),inactive,
c1cncc(-c2ccc3ncnc(NCCN4CCOCC4)c3c2)c1,1 µM (active),
CCOC(=O)C1=C(N)Oc2ccc(Br)cc2[C@@H]1[C@@H](C#N)C(=O)OCC,0.251 µM (active),
CC(=O)N1CCC2(CCN(Cc3nccs3)CC2)CC1,inactive,
Cc1ccc2nc(N3CCN(S(=O)(=O)c4ccc5c(c4)OCCO5)CC3)c(C#N)cc2c1,inactive,
CCCN1CC=C2C(C#N)=C(N)C(C#N)(C#N)C(c3cc(OC)ccc3OC)C2C1 (centres undefined),31.6 µM (active),
Nc1nc(-c2cccnc2)cc(-c2cc(-c3cccnc3)nc(N)n2)n1,,-15.9% [at 2.29 µM]
O=C1NC(c2ccc(Br)cc2)Nc2sc3c(c21)CCC3 (centres undefined),2.51 µM (active),
O=C(OCc1ccccc1)/C(=C/c1ccc(Cl)cc1)NC(=O)c1ccccc1Cl,0.891 µM (active),
Cc1ccc(C(=O)N/N=C/c2ccc([N+](=O)[O-])s2)cc1,2.82 µM (active),
O=C(c1ccco1)N1CCC[C@@]2(CCN(c3cccc(-c4ccccc4)c3)C2)C1,15.8 µM (active),
CCC(C)N1C(=O)S/C(=C/c2ccc(Sc3nc4ccccc4[nH]3)o2)C1=O (centres undefined),2 µM (active),
Cc1cc(Br)ccc1NC(=O)CCSc1ccccc1,4.47 µM (active),
N#C/C(=C\c1ccc(Oc2ccc(C(F)(F)F)cc2[N+](=O)[O-])cc1)c1nc2ccccc2[nH]1,inactive,
COc1ccc([C@@H](Nc2ncccn2)c2cc3c(cc2O)OCO3)cc1,,-14.3% [at 2.29 µM]
COc1ccc(-n2c(=O)cnc3cnc(N4CCNCC4)nc32)cc1,12.6 µM (active),
